Assay [1] can be described thus: Cell Viability - Jurkat (AID 426;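 active = dose-dependent loss of cell ATP signal giving a full or clear fitted curve, ranked by lower potency value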;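 also: potency is read from the fitted curve at half-maximal effect; cells exposed to compound for 40 hours at 37 °C before ATP read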). The following applies: qHTS. An outline of the steps: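 Cytotoxicity taken as drop in cellular ATP (CellTiter-Glo luminescence, 20 min room temperature) after 40 hr, 37C treatment of 5000 Jurkat Clone E6-1 cells per well; concentration-response fitted with Hill equation for AC50.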
Assay [2] is described as follows: Cell Viability - LYMP2-023 (AID 975).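 Also: cellular ATP measured by luciferase luminescence as viability proxy; cells exposed to compound for 24 hours at 37 °C; nearly all actives have a fitted effect of over 55% in size.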 In outline: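 Intracellular ATP, read by CellTiter-Glo luminescence, reports viability after 24 hr compound exposure at 37 C. 2500 lymphoblastoid cells/well (LYMP2-023) seeded 5 hr beforehand; Hill fits give AC50; positive control tetraoctylammonium bromide.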
Assay [3] in a line: Cell Viability - LYMP2-006 (AID 978).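 Also: cells exposed to compound for 24 hours; nearly all actives have a fitted effect of over 60% in size.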 In outline:
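Cells are seeded at 2500 per well and rested 5 hr at 37 C. Compounds are added across a concentration series for 24 hr at 37 C, after which ATP is quantified by luciferase luminescence.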

Assay [4] is described as follows: Cell Viability - LYMP2-008 (AID 980). Also: nearly all actives have a fitted effect of over 60% in size. In outline:
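Cytotoxicity determined from ATP-dependent luciferase luminescence (CellTiter-Glo) following 24 h compound exposure of human lymphoblastoid LYMP2-008 cells at 37 C. Concentration-response data fitted to the Hill equation to give AC50.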

A short description of assay [5]: Cell Viability - LYMP2-026 (AID 989). Also: nearly all actives have a fitted effect of over 50% in size. In outline: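 Cytotoxicity read as ATP-dependent luminescence (CellTiter-Glo, 30 min room temperature) after 24 h compound treatment at 37 C. LYMP2-026 lymphoblastoid line seeded at 2500 cells/well; AC50 derived by standard Hill equation.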
The nature of assay [6]: Cell Viability - LYMP1-002 - Assay at 40 hr (AID 994). Also: nearly all actives have a fitted effect of over 60% in size. In outline: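 Cytotoxicity was read as loss of cellular ATP (CellTiter-Glo luminescence) after 40 hr compound exposure at 37 C of 2500 LYMP1-002 lymphoblastoid cells per well. Concentration-response data were fitted with the standard Hill equation to give AC50.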
The target in assay [7] is Glucocorticoid receptor (Homo sapiens) (UniProt P04150). Kind of assay: qHTS assay for small molecule antagonists of glucocorticoid receptor signaling (AID 588533; active = well fitted inhibition curve with a large enough effect in the signal ratio, with a control signal flat, not every such curve was filed as active; the % refers to the signal ratio;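 also: cells stimulated with 2 nM dexamethasone as agonist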). In outline:
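Antagonist-mode qHTS: compound titrations added to GRE-bla HeLa cells, then dexamethasone 2 nM final; 18 h, 37 C. CCF4 FRET fluorescence normalized to dexamethasone and DMSO; IC50 from Hill fit.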
On the technique in general: qHTS replaces the single test concentration by a dilution series.

The target of assay [8] is Peroxisome proliferator-activated receptor gamma (Homo sapiens) (UniProt P37231). Put plainly: qHTS assay for small molecule agonists of peroxisome proliferator-activated receptor gamma signaling (AID 588536; active = well fitted curve in the direction sought with a large enough effect in the signal ratio, with a control signal flat, not every such curve was filed as active; the % refers to the signal ratio). An outline of the steps: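 This is an agonist-mode beta-lactamase reporter assay in HEK293 PPAR-gamma-UAS-bla cells with 1% charcoal/dextran FBS. Compound titrations ran 16 h at 37 C before CCF4 detection. EC50 and efficacy are Hill fits scaled to 2 uM rosiglitazone (100%) and DMSO basal.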

Assay [9] in a line: qHTS assay for small molecule antagonists of the retinoid-related orphan receptor gamma (ROR-gamma) signaling pathway - cell viability counter screen (AID 720652; active = well fitted curve in the direction sought with a large enough effect in the repeat runs; an effect the other way counts as inactive or inconclusive;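 also: CHO reporter cells with doxycycline-induced ROR-gamma expression; compound exposure lasted 16 hr before ATP read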). An outline of the steps:
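Cytotoxicity counter screen: intracellular ATP (CellTiter-Glo luminescence) measured in the doxycycline-induced CHO RORE-luciferase reporter line after 16 hr compound exposure at 37 C, 5% CO2.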

Assay [10] has as its target Guanine nucleotide-binding protein G(i) subunit alpha-1 (Homo sapiens) (UniProt P63096). Put plainly: qHTS Assay for Inhibitors of RGS12 GoLoco Motif Activity (Green Fluorophore) (AID 879).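 Also: negative values mean loss of peptide binding seen as reduced polarization.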 In outline: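 A drop in FITC polarization marked displacement of the FITC-tagged RGS12 GoLoco peptide (10 nM) from Gαi1 (50 nM). Compounds were incubated 10 min at room temperature in Tris pH 7.5 buffer containing 150 mM NaCl, 0.1 mM GDP and 0.05% NP40; unlabeled peptide titration served as control.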

The target of assay [11] is Muscarinic acetylcholine receptor M1 (Rattus norvegicus) (UniProt P08482). Put plainly: qHTS Assay for Antagonists of Acetylcholine Muscarinic M1 Receptor: Measurement of IP-One Response (AID 944). Also: nearly all actives have a fitted effect of over 75% in size. Also: potency is read from the fitted curve at half-maximal effect. An outline of the steps:
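IP1 accumulation measured via TR-FRET between d2-IP1 and Eu-cryptate anti-IP1 antibody after carbachol (200 nM, EC80) stimulation for 30 min; rat M1-transfected CHO cells received compound 10 min before agonist.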

The target of assay [12] is Pyruvate kinase (Leishmania mexicana) (UniProt Q27686). Kind of assay: qHTS Validation Assay for Inhibitors of Leishmania Mexicana Pyruvate Kinase (AID 945). An outline of the steps: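 Pyruvate kinase activity of E451W LmPYK (0.2 nM) was followed as ATP output after 1 h at room temperature with 0.5 mM PEP and 0.1 mM ADP, detected by PKLight luminescence.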
The target in assay [13] is Pyruvate kinase PKM (Homo sapiens) (UniProt P14618). Kind of assay: qHTS Assay for Activators of Human Muscle Pyruvate Kinase (AID 954; active = well fitted curve in the direction sought with a large enough effect, not every such curve was filed as active). An outline of the steps: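 ATP production by PKM2 detected via luciferase luminescence after 1 h room-temperature reaction (0.1 nM enzyme, PEP at Km 0.5 mM, ADP 0.1 mM, pH 7.2 imidazole buffer). Inhibition scaled to no-enzyme control; activation referenced to 0.3 nM enzyme wells.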

Assay [14] is described as follows: Cell Viability - Mesenchymal (AID 546).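 Also: cells exposed to compound for 40 hours before reading.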 The following applies: mesenchymal cells viability, qHTS; activity change, negative = cytotoxicity: at 91.7 µM (top of the series). In outline: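 In this qHTS cytotoxicity format, glomerulus-derived human mesenchymal kidney cells received compound for 40 hr, then luciferase-based ATP quantitation. Concentration-response data were fitted with the Hill equation.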

Assay [15] can be described thus: Cellular Toxicity (caspase-3) SK-N-SH (AID 661).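 Also: cells exposed to compound for 16 hours.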 In outline:
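Caspase 3/7 activation was read by luminogenic substrate cleavage after 16 hour treatment of SK-N-SH cells. Signal was scaled between DMSO and 10 uM staurosporine, and concentration-response data were fitted with the Hill equation for AC50.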

Assay [16] is described as follows: Cell Viability - LYMP1-003 - Assay at 24 hr (AID 963). An outline of the steps:
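Concentration-response qHTS: ATP loss measured by CellTiter-Glo luminescence after 24 h compound exposure at 37 C. Cells were LYMP1-003 human lymphoblastoid, 2500 per well. AC50 derived via standard Hill equation modeling.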

In assay [17] the target is Estrogen receptor (Homo sapiens) (UniProt P03372). Kind of assay: qHTS assay for small molecule antagonists of estrogen receptor alpha signaling (AID 588513; active = well fitted curve in the direction sought with a large enough effect in the signal ratio, with a control signal flat, not every such curve was filed as active; the % refers to the signal ratio). An outline of the steps: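 Fluorescence from CCF4 substrate after 2 h at room temperature gave reporter activity; cells had been exposed to compound and 0.5nM 17-beta-estradiol for 18 h at 37 C. Hill-equation fitting yielded IC50 and maximal response.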

The text below walks through data of PubChem BioAssay (NCATS).

Values without a mark were called inactive. Results filed as inconclusive are left out. Calls of active or inactive are those of the source. Unless noted, calls follow the shape of the dose curve; as a rule, active = well fitted curve in the direction sought with a large enough effect; inconclusive = small, poorly fitted or top-dose-only effect, or another doubt; inactive = no such curve, though single readings can be large; an effect the other way counts as inactive or inconclusive.

Muscarinic acetylcholine receptor M1 (Rattus norvegicus), sequence (P08482 whole entry, looked up): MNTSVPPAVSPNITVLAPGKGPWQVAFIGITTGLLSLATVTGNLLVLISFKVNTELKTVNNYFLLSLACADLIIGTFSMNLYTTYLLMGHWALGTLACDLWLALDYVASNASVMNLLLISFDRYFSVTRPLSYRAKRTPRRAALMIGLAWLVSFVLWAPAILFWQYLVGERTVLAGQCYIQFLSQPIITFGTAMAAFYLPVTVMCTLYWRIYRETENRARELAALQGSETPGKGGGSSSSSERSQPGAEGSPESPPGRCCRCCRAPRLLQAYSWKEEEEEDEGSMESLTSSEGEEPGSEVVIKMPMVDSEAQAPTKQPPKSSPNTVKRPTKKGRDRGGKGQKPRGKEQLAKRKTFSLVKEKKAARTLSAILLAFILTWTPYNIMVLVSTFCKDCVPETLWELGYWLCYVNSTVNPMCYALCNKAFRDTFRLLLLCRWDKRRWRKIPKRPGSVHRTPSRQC
Pyruvate kinase PKM (Homo sapiens), sequence (P14618 whole entry, looked up): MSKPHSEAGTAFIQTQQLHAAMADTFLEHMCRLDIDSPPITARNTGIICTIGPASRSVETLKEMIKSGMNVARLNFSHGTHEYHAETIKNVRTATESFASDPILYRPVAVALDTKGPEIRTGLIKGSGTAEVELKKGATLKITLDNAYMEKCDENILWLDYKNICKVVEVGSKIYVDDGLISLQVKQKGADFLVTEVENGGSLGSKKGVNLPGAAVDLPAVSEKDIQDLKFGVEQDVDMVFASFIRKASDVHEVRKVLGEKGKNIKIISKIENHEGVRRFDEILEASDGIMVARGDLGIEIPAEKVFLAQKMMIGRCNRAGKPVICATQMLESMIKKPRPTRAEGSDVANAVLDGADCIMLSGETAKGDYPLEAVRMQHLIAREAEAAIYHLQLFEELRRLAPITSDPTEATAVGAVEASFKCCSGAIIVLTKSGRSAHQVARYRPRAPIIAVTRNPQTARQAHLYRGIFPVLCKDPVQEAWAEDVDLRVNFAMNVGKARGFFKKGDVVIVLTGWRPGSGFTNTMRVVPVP
Glucocorticoid receptor (Homo sapiens), sequence (P04150 whole entry, looked up): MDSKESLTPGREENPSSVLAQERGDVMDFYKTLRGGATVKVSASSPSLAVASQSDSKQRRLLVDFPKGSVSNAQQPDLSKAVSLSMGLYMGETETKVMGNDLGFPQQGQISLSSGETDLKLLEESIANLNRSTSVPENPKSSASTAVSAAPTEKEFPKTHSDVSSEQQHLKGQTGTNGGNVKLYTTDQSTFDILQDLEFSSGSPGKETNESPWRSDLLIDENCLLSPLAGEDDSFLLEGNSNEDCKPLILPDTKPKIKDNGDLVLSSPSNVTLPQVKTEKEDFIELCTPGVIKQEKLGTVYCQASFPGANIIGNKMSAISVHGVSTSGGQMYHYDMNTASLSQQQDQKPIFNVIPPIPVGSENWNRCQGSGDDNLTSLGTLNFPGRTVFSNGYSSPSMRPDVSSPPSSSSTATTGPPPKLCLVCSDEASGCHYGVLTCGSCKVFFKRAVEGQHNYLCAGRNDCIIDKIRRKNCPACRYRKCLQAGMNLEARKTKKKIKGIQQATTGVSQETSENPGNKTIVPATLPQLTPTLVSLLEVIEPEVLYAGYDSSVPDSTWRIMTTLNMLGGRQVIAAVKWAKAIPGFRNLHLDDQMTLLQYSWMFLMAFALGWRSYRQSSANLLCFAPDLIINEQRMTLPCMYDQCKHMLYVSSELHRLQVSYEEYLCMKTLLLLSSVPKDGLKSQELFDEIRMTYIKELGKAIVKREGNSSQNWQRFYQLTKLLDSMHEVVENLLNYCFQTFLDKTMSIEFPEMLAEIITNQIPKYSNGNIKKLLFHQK
Guanine nucleotide-binding protein G(i) subunit alpha-1 (Homo sapiens), sequence (P63096 whole entry, looked up): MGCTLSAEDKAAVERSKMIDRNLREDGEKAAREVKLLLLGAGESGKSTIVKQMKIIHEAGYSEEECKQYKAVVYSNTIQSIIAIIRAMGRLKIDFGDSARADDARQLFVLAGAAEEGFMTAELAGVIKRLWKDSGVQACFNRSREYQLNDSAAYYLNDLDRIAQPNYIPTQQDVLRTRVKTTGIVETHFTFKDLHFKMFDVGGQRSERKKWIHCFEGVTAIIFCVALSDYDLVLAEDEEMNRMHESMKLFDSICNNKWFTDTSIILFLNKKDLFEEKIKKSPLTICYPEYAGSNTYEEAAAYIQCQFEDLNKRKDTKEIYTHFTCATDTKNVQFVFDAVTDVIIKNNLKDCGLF
Peroxisome proliferator-activated receptor gamma (Homo sapiens), sequence (P37231 whole entry, looked up): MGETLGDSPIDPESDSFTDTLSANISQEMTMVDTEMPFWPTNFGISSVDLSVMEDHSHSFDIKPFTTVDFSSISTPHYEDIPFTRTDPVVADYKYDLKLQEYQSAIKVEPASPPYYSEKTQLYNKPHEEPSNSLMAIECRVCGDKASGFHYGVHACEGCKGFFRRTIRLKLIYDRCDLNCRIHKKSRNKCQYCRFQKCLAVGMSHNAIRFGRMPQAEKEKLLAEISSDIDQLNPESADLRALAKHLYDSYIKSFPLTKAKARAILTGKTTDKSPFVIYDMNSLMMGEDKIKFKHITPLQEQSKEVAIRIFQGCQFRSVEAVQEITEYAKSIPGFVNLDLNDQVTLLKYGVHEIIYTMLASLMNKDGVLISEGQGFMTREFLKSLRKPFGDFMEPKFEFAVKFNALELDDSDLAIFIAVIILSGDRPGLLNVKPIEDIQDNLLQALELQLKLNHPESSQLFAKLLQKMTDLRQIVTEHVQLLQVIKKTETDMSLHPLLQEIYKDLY
Pyruvate kinase (Leishmania mexicana), sequence (Q27686 2-499 E452W): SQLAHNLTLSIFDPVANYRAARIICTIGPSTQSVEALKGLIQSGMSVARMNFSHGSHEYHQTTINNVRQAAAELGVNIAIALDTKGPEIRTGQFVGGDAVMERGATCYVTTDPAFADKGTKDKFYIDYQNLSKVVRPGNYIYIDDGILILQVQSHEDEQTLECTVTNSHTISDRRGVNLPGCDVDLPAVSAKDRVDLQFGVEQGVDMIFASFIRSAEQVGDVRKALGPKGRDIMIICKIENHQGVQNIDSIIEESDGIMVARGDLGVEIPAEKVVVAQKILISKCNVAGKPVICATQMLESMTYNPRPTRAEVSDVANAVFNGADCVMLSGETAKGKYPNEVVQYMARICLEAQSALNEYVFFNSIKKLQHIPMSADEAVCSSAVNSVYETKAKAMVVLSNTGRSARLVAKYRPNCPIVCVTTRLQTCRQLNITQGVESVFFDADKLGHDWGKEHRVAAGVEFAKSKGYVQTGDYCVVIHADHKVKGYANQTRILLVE
Estrogen receptor (Homo sapiens), sequence (P03372 whole entry, looked up): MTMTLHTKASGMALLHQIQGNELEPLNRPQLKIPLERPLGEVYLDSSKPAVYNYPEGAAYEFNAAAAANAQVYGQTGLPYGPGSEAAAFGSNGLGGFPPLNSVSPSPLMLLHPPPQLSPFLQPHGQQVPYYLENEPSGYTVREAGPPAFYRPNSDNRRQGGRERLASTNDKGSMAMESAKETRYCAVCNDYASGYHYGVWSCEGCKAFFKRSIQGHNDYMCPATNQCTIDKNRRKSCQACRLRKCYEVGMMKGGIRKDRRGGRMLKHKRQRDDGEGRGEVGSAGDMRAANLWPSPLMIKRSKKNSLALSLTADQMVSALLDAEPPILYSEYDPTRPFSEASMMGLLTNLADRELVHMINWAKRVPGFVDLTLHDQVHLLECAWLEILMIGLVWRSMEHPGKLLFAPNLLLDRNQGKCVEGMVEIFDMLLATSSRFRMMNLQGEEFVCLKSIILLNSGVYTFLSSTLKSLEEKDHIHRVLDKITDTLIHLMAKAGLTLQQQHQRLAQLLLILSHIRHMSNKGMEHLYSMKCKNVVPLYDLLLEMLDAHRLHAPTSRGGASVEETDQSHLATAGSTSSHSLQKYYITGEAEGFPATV

Turning to `CC(=O)OC1CC(C)OC(C)O1` (configuration not stated), the Potency in assay [1] was > 92 µM. The Potency result in assay [2], in assay [3], in assay [4], in [5], in [6] and in assay [7] was “inactive” in each case. In addition, the Potency entry in assay [9] is “inactive”. The outcome in assay [8] was inactive.
On to `COc1cc2c(cc1O)CC[C@@H]1[C@@H]2CC[C@@]2(C)[C@H](O)CC[C@H]12`, for which the call in assay [10], in assay [12] and in assay [13] was inactive. The Potency result in [11] was “inactive”.
On to `COc1ccc(CCN(C)CCC[C@@](C#N)(c2cc(OC)c(OC)c(OC)c2)C(C)C)cc1OC`, for which the compound was classed as inactive in assay [10], in assay [12] and in assay [13]. The Potency entry in assay [11] is “inactive”.
In the case of `C[C@@H](COc1ccc(/C=C\c2ccccc2)cc1)[N+](C)(C)C`, the compound was classed as inactive in assay [10], in assay [12] and in assay [13]. In assay [11], the Potency is 7.08 µM (active).
Take `C[C@@H](CN1CCC(Cc2ccccc2)CC1)[C@H](O)c1ccc(O)cc1`: the result in assay [10] and in assay [13] was inactive. In addition, in assay [11], the Potency is 7.08 µM (active).
Regarding `COC(=O)[C@](C)(N)Cc1ccc(O)cc1`, the result in assay [10], in [12] and in [13] was inactive. The Potency entry in assay [11] is “inactive”.
With `O[C@H](CN1CCN(c2cccc(Cl)c2)CC1)C(c1ccccc1)c1ccccc1`, the compound was called inactive in assay [10], in [12] and in [13]. For the same compound, in assay [11], the Potency result is “inactive”.
On to `CCCC(=O)OC(=O)CCC`, for which the Potency in assay [1] was > 92 µM. In addition, the Potency entry in [14], in assay [16], in [3], in assay [4], in [5] and in assay [6] was “inactive” each time. Besides, the result in assay [15] and in assay [8] was inactive.
On to `CC(C)C[C@H]1C(=O)N2CCC[C@@H]2[C@]2(O)O[C@](NC(=O)[C@H]3C=C4c5cccc6[nH]c(Br)c(c56)C[C@H]4N(C)C3)(C(C)C)C(=O)N12`, for which the compound was classed as inactive in assay [10], in assay [12] and in assay [13].
With `COc1ccc(C(=O)Nc2ccccc2)cc1[N+](=O)[O-]`, in assay [1], the Potency was > 92 µM. Moreover, the Potency result in assay [14], in [16], in assay [4], in [5], in [6] and in [7] was “inactive” throughout. Also, the compound was called inactive in [17] and in assay [8].
With `COc1ccccc1OC[C@H](O)CN1CCN(CC(=O)Nc2c(C)cccc2C)CC1`, the call in assay [10], in assay [12] and in assay [13] was inactive. The Potency entry in [11] is “inactive”.
